Data on 1 sequence can be found in publication PMC7862700, “An all-to-all approach to the identification of sequence-specific readers for epigenetic DNA modifications on cytosine”.

Common to all, as to assay: DAPPL (digital affinity profiling via proximity ligation, sequencing); 10 mM Tris-HCl pH 7.5, 50 mM NaCl, 1 mM DTT, 4% glycerol, room temperature, 30 min; GST-TFs on glutathione beads, 16-mer random dsDNA library, 0.1% formaldehyde crosslink after washing; high values mean tight binding
One assay addresses T1, FEV (Homo sapiens, UniProt Q99581 1-238).
T1 sequence: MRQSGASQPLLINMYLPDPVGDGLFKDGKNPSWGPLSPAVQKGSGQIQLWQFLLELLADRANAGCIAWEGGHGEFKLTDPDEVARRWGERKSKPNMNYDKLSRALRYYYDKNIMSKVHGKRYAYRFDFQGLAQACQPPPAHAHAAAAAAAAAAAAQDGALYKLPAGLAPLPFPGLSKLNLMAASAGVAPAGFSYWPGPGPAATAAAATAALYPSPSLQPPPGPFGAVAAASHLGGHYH
The settings on record: protein: recombinant; tags: N-terminal GST; dsDNA, one strand shown. In short, it runs like this:
(§1)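 Binding signal is given per hexamer as its read frequency for a factor divided by its frequency in the tag-only sample. GST-fused human transcription factors were expressed in yeast, captured on glutathione beads, barcoded with DNA and pooled with that sample, then incubated with 200 nmole of a 16-mer random double-stranded DNA library in Tris/NaCl/DTT/glycerol buffer for 30 min at room temperature. The pools were then washed, crosslinked, proximity-ligated, amplified by PCR and sequenced on an Illumina NextSeq500.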

The target of the next assay is ETV5 (Homo sapiens, UniProt P41161 1-510). The note with it: protein: recombinant; tags: N-terminal GST; dsDNA, one strand shown. The essentials:
as §1

Another assay concerns the target HSF1 (Homo sapiens, UniProt Q00613 1-529). The settings on record: protein: recombinant; tags: N-terminal GST; chain copies: 3; dsDNA, one strand shown. The essentials:
as §1

The target in the next assay is T2, SPIC (Homo sapiens, UniProt Q8N5J4 1-248).
T2 sequence: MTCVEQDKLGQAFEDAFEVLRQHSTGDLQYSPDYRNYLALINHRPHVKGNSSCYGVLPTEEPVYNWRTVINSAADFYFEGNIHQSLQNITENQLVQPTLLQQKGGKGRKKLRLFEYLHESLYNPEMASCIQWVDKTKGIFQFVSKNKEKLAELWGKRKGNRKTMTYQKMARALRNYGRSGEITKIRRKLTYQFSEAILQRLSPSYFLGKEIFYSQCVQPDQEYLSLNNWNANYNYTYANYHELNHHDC
The note with it: protein: recombinant; tags: N-terminal GST; dsDNA, one strand shown. The essentials: as §1

A further assay has as its target ELF4 (Homo sapiens, UniProt Q99607 1-663). The settings on record: protein: recombinant; tags: N-terminal GST; dsDNA, one strand shown. The essentials:
as §1

A further assay addresses T3, ELK4 (Homo sapiens, UniProt P28324-2 1-405).
T3 sequence: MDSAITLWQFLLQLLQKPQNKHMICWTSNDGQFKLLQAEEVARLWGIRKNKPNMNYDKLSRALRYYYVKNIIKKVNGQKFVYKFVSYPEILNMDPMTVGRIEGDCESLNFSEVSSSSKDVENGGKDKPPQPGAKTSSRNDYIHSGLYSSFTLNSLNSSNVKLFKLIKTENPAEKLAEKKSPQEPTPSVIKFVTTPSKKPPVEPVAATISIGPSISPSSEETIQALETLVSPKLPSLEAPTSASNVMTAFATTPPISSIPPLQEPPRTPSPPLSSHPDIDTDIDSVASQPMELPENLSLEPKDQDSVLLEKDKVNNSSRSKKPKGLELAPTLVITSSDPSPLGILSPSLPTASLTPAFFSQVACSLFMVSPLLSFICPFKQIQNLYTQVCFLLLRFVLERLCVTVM
The note with it: protein: recombinant; tags: N-terminal GST; dsDNA, one strand shown. The essentials:
as §1

The target in the next assay is T4, ETV2 (Homo sapiens, UniProt O00321 1-342).
T4 sequence: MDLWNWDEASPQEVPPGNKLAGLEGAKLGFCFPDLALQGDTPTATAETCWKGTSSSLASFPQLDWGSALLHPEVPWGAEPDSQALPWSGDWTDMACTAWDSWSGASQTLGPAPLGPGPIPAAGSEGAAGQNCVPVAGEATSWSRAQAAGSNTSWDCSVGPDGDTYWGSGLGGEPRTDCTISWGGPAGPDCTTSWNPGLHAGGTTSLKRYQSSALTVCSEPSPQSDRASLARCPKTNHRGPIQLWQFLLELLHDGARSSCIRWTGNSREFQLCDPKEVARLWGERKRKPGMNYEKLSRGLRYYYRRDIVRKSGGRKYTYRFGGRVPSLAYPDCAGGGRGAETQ
The settings on record: protein: recombinant; tags: N-terminal GST; dsDNA, one strand shown. In short, it runs like this: as §1

The target of a further assay is T5, ELF3 (Homo sapiens, UniProt P78545 1-371).
T5 sequence: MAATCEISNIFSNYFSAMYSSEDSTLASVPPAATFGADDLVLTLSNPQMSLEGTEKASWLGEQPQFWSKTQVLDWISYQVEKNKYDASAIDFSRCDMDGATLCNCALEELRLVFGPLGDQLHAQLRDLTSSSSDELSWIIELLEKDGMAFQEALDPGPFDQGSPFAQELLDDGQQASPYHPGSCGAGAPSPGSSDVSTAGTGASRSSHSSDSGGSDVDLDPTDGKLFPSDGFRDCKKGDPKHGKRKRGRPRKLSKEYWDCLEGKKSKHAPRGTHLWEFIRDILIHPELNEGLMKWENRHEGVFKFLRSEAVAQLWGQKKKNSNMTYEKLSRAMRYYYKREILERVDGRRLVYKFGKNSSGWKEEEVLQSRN
The settings on record: protein: recombinant; tags: N-terminal GST; dsDNA, one strand shown. In short, it runs like this: as §1

Another assay has as its target CRX (Homo sapiens, UniProt O43186 1-299). The settings on record: protein: recombinant; tags: N-terminal GST; dsDNA, one strand shown. In short, it runs like this:
as §1

The next assay deals with ETV1 (Homo sapiens, UniProt P50549 1-477). The note with it: protein: recombinant; tags: N-terminal GST; dsDNA, one strand shown. In short, it runs like this: as §1
ETV1, sequence (P50549 whole entry): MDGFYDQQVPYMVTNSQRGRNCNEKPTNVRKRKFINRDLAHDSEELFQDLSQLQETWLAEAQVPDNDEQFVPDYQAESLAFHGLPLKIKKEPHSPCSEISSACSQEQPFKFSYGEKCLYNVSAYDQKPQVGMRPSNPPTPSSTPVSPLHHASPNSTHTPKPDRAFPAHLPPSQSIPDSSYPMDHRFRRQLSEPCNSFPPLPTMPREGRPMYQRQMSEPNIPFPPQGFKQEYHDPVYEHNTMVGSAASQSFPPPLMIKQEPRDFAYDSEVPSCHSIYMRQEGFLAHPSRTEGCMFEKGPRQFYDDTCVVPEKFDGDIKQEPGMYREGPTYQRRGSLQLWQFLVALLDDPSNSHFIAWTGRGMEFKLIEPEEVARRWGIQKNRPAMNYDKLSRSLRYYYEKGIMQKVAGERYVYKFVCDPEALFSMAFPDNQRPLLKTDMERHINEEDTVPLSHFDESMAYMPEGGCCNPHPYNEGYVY
Another assay deals with T6, ERF (Homo sapiens, UniProt P50548 1-548).
T6 sequence: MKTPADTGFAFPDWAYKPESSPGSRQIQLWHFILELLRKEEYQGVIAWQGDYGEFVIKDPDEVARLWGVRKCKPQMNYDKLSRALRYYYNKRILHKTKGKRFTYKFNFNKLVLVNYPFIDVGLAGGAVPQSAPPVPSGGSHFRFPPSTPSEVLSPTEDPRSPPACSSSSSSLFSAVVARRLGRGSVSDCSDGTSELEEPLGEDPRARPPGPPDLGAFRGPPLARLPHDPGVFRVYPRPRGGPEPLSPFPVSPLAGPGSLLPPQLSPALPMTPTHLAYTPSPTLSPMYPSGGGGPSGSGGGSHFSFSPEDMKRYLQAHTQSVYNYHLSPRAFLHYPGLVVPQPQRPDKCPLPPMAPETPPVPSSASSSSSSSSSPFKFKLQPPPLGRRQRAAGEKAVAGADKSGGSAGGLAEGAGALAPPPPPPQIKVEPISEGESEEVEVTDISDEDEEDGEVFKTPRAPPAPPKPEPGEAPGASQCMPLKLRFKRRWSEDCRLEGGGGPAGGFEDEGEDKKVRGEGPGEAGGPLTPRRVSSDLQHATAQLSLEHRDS
The settings on record: protein: recombinant; tags: N-terminal GST; dsDNA, one strand shown. The essentials:
as §1

For the next assay, the target named is T7, ETV3L (Homo sapiens, UniProt Q6ZN32 1-361).
T7 sequence: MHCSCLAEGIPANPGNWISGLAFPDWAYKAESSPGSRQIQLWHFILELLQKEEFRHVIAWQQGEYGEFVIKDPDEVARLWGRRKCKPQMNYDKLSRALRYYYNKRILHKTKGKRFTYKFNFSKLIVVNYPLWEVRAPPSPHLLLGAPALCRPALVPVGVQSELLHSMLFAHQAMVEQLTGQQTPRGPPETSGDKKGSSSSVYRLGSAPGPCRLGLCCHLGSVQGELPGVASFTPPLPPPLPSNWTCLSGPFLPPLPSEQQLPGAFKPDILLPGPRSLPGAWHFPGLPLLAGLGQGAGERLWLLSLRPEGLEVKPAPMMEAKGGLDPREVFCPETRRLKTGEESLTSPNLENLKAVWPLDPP
The note with it: protein: recombinant; tags: N-terminal GST; dsDNA, one strand shown. The essentials: as §1

The next assay concerns the target T8, ETS2 (Homo sapiens, UniProt P15036 1-469).
T8 sequence: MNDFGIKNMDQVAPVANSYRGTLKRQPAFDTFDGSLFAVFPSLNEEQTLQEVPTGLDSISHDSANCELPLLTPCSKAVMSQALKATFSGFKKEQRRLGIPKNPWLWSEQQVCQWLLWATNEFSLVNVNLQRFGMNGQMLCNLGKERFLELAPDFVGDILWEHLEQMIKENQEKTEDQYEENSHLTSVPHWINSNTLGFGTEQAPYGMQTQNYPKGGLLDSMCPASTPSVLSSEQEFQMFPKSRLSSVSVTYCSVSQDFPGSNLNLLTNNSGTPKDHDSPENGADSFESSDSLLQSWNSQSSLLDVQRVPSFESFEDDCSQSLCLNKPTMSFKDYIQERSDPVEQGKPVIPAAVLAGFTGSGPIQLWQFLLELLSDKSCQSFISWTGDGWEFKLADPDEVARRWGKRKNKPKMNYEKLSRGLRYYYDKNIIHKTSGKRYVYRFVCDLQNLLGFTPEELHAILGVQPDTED
The note with it: protein: recombinant; tags: N-terminal GST; dsDNA, one strand shown. The essentials: as §1

In another assay the target is T9, SPDEF (Homo sapiens, UniProt O95238 1-335).
T9 sequence: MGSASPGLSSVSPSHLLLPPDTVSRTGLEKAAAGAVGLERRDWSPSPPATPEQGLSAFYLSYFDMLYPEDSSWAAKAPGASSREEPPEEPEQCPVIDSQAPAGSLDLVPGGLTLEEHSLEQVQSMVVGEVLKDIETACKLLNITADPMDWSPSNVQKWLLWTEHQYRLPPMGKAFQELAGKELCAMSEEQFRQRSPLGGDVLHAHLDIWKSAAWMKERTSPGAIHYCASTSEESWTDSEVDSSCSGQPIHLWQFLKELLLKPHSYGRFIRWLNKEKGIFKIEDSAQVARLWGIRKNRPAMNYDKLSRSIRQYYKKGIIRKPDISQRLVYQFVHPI
The note with it: protein: recombinant; tags: N-terminal GST; dsDNA, one strand shown. In short, it runs like this: as §1

The target in the next assay is T10, ETV7 (Homo sapiens, UniProt Q9Y603 1-341).
T10 sequence: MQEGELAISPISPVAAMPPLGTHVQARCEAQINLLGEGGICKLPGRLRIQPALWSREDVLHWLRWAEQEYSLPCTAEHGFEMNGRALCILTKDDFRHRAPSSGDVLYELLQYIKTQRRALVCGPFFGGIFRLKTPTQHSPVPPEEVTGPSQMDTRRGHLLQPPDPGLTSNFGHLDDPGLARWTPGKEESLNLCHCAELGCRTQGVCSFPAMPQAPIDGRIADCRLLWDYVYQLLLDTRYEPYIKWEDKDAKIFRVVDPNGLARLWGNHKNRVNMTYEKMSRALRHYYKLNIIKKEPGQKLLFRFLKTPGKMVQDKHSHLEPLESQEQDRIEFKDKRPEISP
The note with it: protein: recombinant; tags: N-terminal GST; dsDNA, one strand shown. The essentials: as §1

The target in a further assay is T11, ELF5 (Homo sapiens, UniProt Q9UKW6-2 1-255).
T11 sequence: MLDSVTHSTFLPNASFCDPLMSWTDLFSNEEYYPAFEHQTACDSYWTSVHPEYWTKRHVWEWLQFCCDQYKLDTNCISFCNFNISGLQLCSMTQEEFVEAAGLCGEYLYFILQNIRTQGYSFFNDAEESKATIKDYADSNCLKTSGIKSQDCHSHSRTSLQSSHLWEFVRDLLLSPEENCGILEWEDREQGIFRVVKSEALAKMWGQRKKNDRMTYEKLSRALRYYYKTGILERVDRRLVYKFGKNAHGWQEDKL
The settings on record: protein: recombinant; tags: N-terminal GST; dsDNA, one strand shown. In short, it runs like this:
as §1

For another assay, the target named is T12, ETV3 (Homo sapiens, UniProt P41162-2 1-143).
T12 sequence: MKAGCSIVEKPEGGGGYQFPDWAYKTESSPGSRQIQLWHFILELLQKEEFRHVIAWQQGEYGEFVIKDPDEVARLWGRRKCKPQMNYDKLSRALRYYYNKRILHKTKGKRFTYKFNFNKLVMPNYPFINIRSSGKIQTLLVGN
The settings on record: protein: recombinant; tags: N-terminal GST; dsDNA, one strand shown. The essentials: as §1

For another assay, the target named is ETV6 (Homo sapiens, UniProt P41212 1-452). The settings on record: protein: recombinant; tags: N-terminal GST; dsDNA, one strand shown. In short, it runs like this: as §1
ETV6, sequence (P41212 whole entry): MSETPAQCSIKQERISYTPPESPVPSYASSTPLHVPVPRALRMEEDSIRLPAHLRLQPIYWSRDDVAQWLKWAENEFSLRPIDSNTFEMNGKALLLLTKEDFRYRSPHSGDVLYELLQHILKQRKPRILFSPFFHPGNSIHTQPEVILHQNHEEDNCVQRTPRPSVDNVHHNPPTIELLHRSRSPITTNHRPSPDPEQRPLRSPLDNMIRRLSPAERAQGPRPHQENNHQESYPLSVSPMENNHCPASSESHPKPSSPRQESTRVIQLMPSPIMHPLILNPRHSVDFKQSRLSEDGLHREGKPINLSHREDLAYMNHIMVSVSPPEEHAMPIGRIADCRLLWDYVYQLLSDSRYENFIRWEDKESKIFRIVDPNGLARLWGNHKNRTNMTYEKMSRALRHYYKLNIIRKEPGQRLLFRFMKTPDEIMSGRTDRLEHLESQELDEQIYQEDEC

HSF1, sequence (Q00613 whole entry): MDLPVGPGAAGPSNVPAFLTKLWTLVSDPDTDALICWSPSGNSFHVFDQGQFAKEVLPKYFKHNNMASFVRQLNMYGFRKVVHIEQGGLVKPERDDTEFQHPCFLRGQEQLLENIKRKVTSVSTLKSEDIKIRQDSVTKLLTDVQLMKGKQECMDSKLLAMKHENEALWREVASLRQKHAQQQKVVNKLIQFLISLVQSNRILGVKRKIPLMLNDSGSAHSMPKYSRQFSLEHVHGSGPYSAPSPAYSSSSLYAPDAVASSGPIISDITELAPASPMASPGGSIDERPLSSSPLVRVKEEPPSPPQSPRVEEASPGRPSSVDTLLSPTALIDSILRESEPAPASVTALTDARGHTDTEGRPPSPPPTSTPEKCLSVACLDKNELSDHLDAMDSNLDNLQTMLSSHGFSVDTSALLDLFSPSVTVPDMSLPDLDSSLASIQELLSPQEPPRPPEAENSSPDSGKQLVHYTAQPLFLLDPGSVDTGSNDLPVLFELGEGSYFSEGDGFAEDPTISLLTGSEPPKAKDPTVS
ELF4, sequence (Q99607 whole entry): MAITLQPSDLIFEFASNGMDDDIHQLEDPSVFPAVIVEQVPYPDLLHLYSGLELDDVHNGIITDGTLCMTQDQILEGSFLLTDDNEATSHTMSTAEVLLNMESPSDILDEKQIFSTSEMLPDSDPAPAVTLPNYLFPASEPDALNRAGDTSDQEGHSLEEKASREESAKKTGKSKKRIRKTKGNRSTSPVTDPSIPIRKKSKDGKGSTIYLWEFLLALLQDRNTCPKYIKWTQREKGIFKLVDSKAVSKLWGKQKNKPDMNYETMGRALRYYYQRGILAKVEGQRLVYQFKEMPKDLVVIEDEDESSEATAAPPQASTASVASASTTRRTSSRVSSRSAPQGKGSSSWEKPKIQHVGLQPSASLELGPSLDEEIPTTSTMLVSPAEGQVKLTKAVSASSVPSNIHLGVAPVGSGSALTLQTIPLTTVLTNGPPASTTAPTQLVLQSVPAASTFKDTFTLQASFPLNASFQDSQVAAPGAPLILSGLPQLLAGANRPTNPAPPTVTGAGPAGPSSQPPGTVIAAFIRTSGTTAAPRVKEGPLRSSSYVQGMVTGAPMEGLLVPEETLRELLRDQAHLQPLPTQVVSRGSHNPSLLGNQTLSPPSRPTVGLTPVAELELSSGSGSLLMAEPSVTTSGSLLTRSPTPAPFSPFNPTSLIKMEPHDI
CRX, sequence (O43186 whole entry): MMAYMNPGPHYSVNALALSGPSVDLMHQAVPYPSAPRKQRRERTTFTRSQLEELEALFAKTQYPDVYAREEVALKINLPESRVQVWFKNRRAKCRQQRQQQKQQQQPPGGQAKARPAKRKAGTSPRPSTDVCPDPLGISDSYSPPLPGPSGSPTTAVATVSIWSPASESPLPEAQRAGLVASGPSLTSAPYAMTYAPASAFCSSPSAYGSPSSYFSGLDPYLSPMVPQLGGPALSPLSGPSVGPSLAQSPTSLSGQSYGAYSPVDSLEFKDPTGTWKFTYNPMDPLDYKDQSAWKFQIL
ETV5, sequence (P41161 whole entry): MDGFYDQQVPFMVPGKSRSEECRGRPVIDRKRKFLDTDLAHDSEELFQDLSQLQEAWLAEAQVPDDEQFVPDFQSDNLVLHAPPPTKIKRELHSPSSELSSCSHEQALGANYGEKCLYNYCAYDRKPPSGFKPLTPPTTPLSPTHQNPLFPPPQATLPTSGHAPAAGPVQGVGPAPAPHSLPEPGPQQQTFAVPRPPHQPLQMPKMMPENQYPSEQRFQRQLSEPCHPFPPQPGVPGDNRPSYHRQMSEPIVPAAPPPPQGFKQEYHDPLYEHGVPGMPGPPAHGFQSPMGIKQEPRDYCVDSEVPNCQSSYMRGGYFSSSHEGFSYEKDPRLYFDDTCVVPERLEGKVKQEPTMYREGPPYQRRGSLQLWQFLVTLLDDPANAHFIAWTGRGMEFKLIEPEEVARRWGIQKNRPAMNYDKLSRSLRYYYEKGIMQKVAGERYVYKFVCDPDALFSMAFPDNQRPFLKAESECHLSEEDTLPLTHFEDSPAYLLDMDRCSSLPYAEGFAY

Turning to ATATCA, the binding signal with FEV is 1.1 fold enrichment (6-mer frequency, TF over GST control); with ETV5 it was 1.19 fold enrichment (6-mer frequency, TF over GST control); with HSF1, 1.04 fold enrichment (6-mer frequency, TF over GST control); in the assay with SPIC, 1.21 fold enrichment (6-mer frequency, TF over GST control); with ELF4 it was 1.19 fold enrichment (6-mer frequency, TF over GST control); with ELK4 it was 1.16 fold enrichment (6-mer frequency, TF over GST control). The binding signal with ETV2 is 1.29 fold enrichment (6-mer frequency, TF over GST control); with ELF3, 1.08 fold enrichment (6-mer frequency, TF over GST control); with CRX, 1.13 fold enrichment (6-mer frequency, TF over GST control); with ETV1 it was 1.14 fold enrichment (6-mer frequency, TF over GST control); in the assay with ERF, 1.19 fold enrichment (6-mer frequency, TF over GST control); with ETV3L it was 1.1 fold enrichment (6-mer frequency, TF over GST control). In addition, the binding signal was 1.2 fold enrichment (6-mer frequency, TF over GST control) in the assay with ETS2; 1.2 fold enrichment (6-mer frequency, TF over GST control) with SPDEF; 1.13 fold enrichment (6-mer frequency, TF over GST control) with ETV7; 1.11 fold enrichment (6-mer frequency, TF over GST control) with ELF5; 1.23 fold enrichment (6-mer frequency, TF over GST control) in the assay with ETV3; 1.18 fold enrichment (6-mer frequency, TF over GST control) with ETV6.
